# Laboratory results published in PubChem BioAssay (Tox21).
# Results filed as inconclusive are left out. Entries that show only a call come without a potency. Activity calls are given as the source filed them. Calls follow the shape of the dose curve; as a rule, active = well fitted cell-killing curve with a large enough effect in the repeat runs; inconclusive = weak or mixed curves; inactive = flat fitted curve, though single readings scatter.
# Test: qHTS assay to identify small molecule antagonists of the TGF-beta/Smad signaling pathway - cell viability counter screen (AID 1346824); also: nearly all actives have a fitted effect of over 50% in size
# Conditions: SBE-bla HEK293T viability, CellTiter-Glo luminescence; series mostly up to 76.8 µM
# Text: U.S. Tox21 Program National Center for Advancing Translational Sciences [NCATS] NIH Chemical Genomics Center [NCGC] U.S. Environmental Protection Agency [EPA] National Institutes of Environmental Health Sciences [NIEHS] National Toxicology Program [NTP] U.S. Food and Drug Administration [FDA] Tox21 Assay Overview: Transforming growth factor beta (TGF-beta) superfamily consists of a large number of structurally related dimeric proteins that act as hormones or local mediators in regulating a wide range of biological functions. This superfamily includes TGF-betas themselves, the bone morphogenetic proteins (BMPs) and the activins. These ligands induce oligomerization of serine/threonine receptor kinases and phosphorylate the cytoplasmic signaling molecules of Smad protein family. CellSensor SBE-bla HEK 293T cell line (Life Technologies, Carlsbad, CA), responsive to TGF-beta was used to screen Tox21 10K compound library for identification of agonists/antagonists of the Smad signaling pathway. This cell line contains a beta-lactamase reporter gene under control of the Smad binding element (SBE) stably integrated into HEK 293T cells. Also cytotoxicity of the compounds was tested in parallel by measuring the cell viability using CellTiter-Glo assay system in the same wells.
# Tox21 Assay Protocol Summary: SBE-bla HEK 293T cells were dispensed at 4,000/well in 5 uL of assay medium into black wall/clear-bottom 1536-well plates using a Multidrop Combi (ThermoFisher Scientific, Waltham, MA) dispenser. After the assay plates were incubated at 37 C and 5% CO2 for an overnight, 23 nL of compounds dissolved in DMSO, positive controls or DMSO only was transferred to the assay plate by a Pintool station (Kalypsys, San Diego, CA). Compound transfer was followed by the addition of 1 uL of 0.25 ng/mL TGF-beta1 or assay buffer using two separate tips of Flying Reagent Dispenser (FRD, Aurora Discovery, San Diego, CA). The assay plates were incubated at 37 C and 5% CO2 for 5 hr. One uL of LiveBLAzer B/G FRET substrate (Life Technologies) was added using a Flying Reagent Dispenser (FRD, Aurora Discovery, San Diego, CA) and the plates were incubated at room temperature for 2 hr. Fluorescence intensity (405 nm excitation, 460 nm and 530 nm emissions) was measured using an Envision plate reader (PerkinElmer, Shelton, CT). For cytotoxicity read, 4 uL of CellTiter-Glo reagent (Promega Corporation, Madison, WI) was added to each well of the assay plates using FRD. After 30 min incubation at room temperature, the luminescence intensity was measured using ViewLux plate reader (PerkinElmer).
SMILES,Potency,outcome
CCCC[N+]1(C)CCCCC1,inactive,
COP(=O)(OC)OC=C(Cl)Cl,inactive,
Nc1ccccc1,inactive,
COCC(=O)N(c1c(C)cccc1C)C(C)C(=O)OC (stereo not given),inactive,
Cc1cc(-c2ccc(N)c(C)c2)ccc1N,inactive,
CCCCCC[n+]1ccccc1,inactive,
CCCC[n+]1ccccc1C,inactive,
O=C(O)CCl,inactive,
Cc1cc(Cl)ccc1N,inactive,
CCC[N+]1(C)CCCC1,inactive,
COc1ccccc1N,inactive,
Nc1ccc(-c2ccc(N)cc2)cc1,inactive,
Nc1ccc(Cl)cc1,inactive,
C1CCC(NC2CCCCC2)CC1,inactive,
C=CCOC(Cn1ccnc1)c1ccc(Cl)cc1Cl (stereo not given),inactive,
O=[N+]([O-])c1ccccc1O,inactive,
CC[N+](CC)(CC)CC,inactive,
CC[n+]1ccccc1,inactive,
COP(=O)(OC)C(O)C(Cl)(Cl)Cl (stereo not given),inactive,
C[N+](C)(C)Cc1ccccc1,inactive,

SMILES,Potency,outcome
Cc1cc(Cl)ccc1OCC(=O)O,inactive,
CCCC[n+]1cccc(C)c1,inactive,
CCCn1cc[n+](C)c1,inactive,
O=C(O)COc1ccc(Cl)cc1Cl,inactive,
CCOP(=S)(OCC)Oc1ccc2c(C)c(Cl)c(=O)oc2c1,inactive,
CNC,inactive,
O=[N+]([O-])O,inactive,inactive
CCCCn1cc[n+](C)c1C,inactive,
CC(=O)O,inactive,
Oc1cccc2cccnc12,inactive,
CCn1cc[n+](C)c1C,inactive,
O=C(O)c1ccccc1O,inactive,
CCCCn1cc[n+](C)c1,inactive,
CCCCCCn1cc[n+](C)c1,inactive,
O=C(O)c1nc(Cl)ccc1Cl,inactive,
CCC[N+]1(C)CCCCC1,inactive,
N#CS,inactive,
O=c1[nH]c(=O)n(Cl)c(=O)n1Cl,inactive,
O=C(O)C(Cl)Cl,inactive,
